Source: PubChem BioAssay (National Center for Advancing Translational Sciences (NCATS))
Rows were chosen to be rich in hits. Some 11% of all compounds tested hit in one or more screens of this group.
NPR1 antag = antagonists of human natriuretic peptide receptor Npr1. P16066. HEK293 hNpr1 GloSensor cGMP, ANP-stimulated luminescence. Potency, µM (top dose mostly 46.3 µM), for the others: at the top dose activity change, negative = inhibition, usual class: inhibitors. 1.6% of 76,000 active; calls by dose curve; further: nearly all actives have a fitted effect of over 60% in size
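Compound pre-incubated 30 min at room temperature on GloSensor-loaded HEK293 cells stably carrying hNpr1 and the pGS-40F cGMP biosensor. Stimulation uses hNppA at 0.1 nM final; luminescence is taken at baseline and 20 min post-agonist.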
HEK cytotox = kills HEK 293 cells | Potency, µM (series often up to 115 µM), without a hit: at the highest dose activity change, negative = cytotoxicity, actives largely listed as inhibitors | AID 1345083 | 6.6% of 94,000 active | HEK 293 viability, ATP luminescence (CellTiter-Glo), 48-72 h; further: nearly all actives have a fitted effect of over 60% in size
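Pintool-delivered compounds were incubated with HEK 293 cells (250 cells/well) at 37 degree Celsius for 48 or 72 hr. ATP-dependent luminescence (CellTiter-Glo) then reported remaining viable cells.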
3T3 cytotox = kills NIH 3T3 cells; NIH 3T3 viability, CellTiter-Glo ATP luminescence, 48-72 h; Potency, µM (titrated, usually from 96.7 µM), inactives show top-dose activity change, negative = cytotoxicity, most hits filed as inhibitors; 4.3% of 94,000 active; AID 1345082; further: nearly all actives have a fitted effect of over 55% in size
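Mouse fibroblast NIH 3T3 cells, 400 per well, received compound via pintool and were incubated for 48 or 72 hr prior to CellTiter-Glo ATP luminescence measurement.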
Luciferase inh = inhibitors of firefly (Photinus pyralis) luciferase; purified P. pyralis luciferase, luminescence, biochemical; AID 1347043; 2.5% of 76,000 active; P08659; Potency, µM (series often up to 115 µM), most hits filed as inhibitors; further: nearly all actives have a fitted effect of over 65% in size
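FLuc 10nM, D-luciferin 10uM, ATP 10uM, Mg acetate 10mM, Tris acetate pH 7.5, Tween/BSA; cpd qHTS; enzyme added last; CCD luminescence.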
* hit, by the source's call; [ ] = dose if it differs, or a comment. Unless noted, the call rests on the fitted dose curve; in most records, active means well fitted curve in the direction sought with a large enough effect; inconclusive means small, poorly fitted or top-dose-only effect, or another doubt; inactive means no such curve, though single readings can be large; an effect the other way counts as inactive or inconclusive. On the % scale 0 is the no-effect control and ±100 the full control effect; potency means the concentration at half of the fitted maximal effect.

`OCC1(CN2CCCC2)CCN(Cc2cc(F)cc(F)c2)CC1` gave NPR1 antag 7%, HEK cytotox -5%, 3T3 cytotox -30% and Luciferase inh inactive.
`COc1cccc(CNC(=O)Cn2c(-c3cccc(Cl)c3)nc(C)c(CCO)c2=O)c1` gave NPR1 antag 4%, HEK cytotox 22µM*, 3T3 cytotox inconclusive and Luciferase inh inactive.
For Cc1ccc(NC(=O)c2cc(-c3ccc[nH]3)n[nH]2)cc1F the results were NPR1 antag 5%, HEK cytotox inconclusive, 3T3 cytotox inconclusive and Luciferase inh 8.9µM*.
O=C(CN1C(=O)C(c2ccccc2)=NC12CCCC2)Nc1ccc(C(F)(F)F)cc1 was read as NPR1 antag inconclusive, HEK cytotox 45µM*, 3T3 cytotox inconclusive and Luciferase inh inactive.
Cc1cn2nc(C(=O)NCc3ccccn3)cc2c(=O)[nH]1 was read as NPR1 antag 18%, HEK cytotox -6%, 3T3 cytotox -16% and Luciferase inh inactive.
COc1ccc(Nc2cc(-c3cccs3)nc3c(C)noc23)cc1OC was read as NPR1 antag -21%[70.6 µM], HEK cytotox 63µM*, 3T3 cytotox 45µM* and Luciferase inh inactive.
For O=C(c1cc(-c2ccccc2)n[nH]1)N1CCc2c(nc(-c3ccccc3)[nH]c2=O)C1 the results were NPR1 antag -5%, HEK cytotox inconclusive, 3T3 cytotox inconclusive and Luciferase inh inconclusive.
COc1ccc(C2(C(=O)N3CCCCCC3c3nc(C4CC4)no3)CC2)cc1 (centres undefined) was read as NPR1 antag -15%, HEK cytotox inconclusive, 3T3 cytotox inconclusive and Luciferase inh inactive.
`O=C(NCCc1cccnc1)c1ccc(-c2nnc3ccc(NC(=O)C4CCC4)cn23)cc1` gave NPR1 antag -1%, HEK cytotox inconclusive, 3T3 cytotox 35µM* and Luciferase inh inactive.
Cc1cccc(NC(=O)N2CCC(c3cc(-c4cccc(C)c4)n[nH]3)CC2)c1 was read as NPR1 antag -15%, HEK cytotox inconclusive, 3T3 cytotox inconclusive and Luciferase inh inactive.
For O=C1CC2(CCN(Cc3ccsc3)CC2)Oc2ccccc21 the results were NPR1 antag 10%[70.6 µM], HEK cytotox inconclusive, 3T3 cytotox inconclusive and Luciferase inh 45µM*.
For CC(C)c1nc2c(c(-c3ccc(O)cc3)n1)CCN(Cc1ccccc1)CC2 the results were NPR1 antag 16%, HEK cytotox inconclusive, 3T3 cytotox inconclusive and Luciferase inh inactive.
`Cc1ccc(C(=O)N2CCCC(C(=O)N3CCC(c4nc5ncccc5[nH]4)C3)C2)cc1` (centres undefined) gave HEK cytotox inactive and 3T3 cytotox inactive.
For Cc1noc2c(-c3cccnc3N(C)C)cc(-c3ccccc3)nc12 the results were NPR1 antag -1%[70.6 µM], HEK cytotox inconclusive, 3T3 cytotox inconclusive and Luciferase inh inactive.
`CC(C)OCCCNC(=O)c1cc2cn(C(C)C)cc2s1` gave NPR1 antag -8%, HEK cytotox -18%, 3T3 cytotox -12% and Luciferase inh inactive.
Screening Cc1cc2c(-c3cccc(OC(C)C)c3)nc(-c3c(C)noc3C)cc2[nH]1 returned NPR1 antag -1%[70.6 µM], HEK cytotox 28µM*, 3T3 cytotox 50µM* and Luciferase inh inactive.
CC(C)C[C@@H]1N[C@H](C(=O)N2CCC(O)(c3ccccc3)CC2)Cc2cn(C)c3cccc1c23 was read as NPR1 antag -1%, HEK cytotox inconclusive, 3T3 cytotox 32µM* and Luciferase inh inactive.
Screening COc1ccc(-c2noc([C@@H]3Cc4nc[nH]c4CN3C(=O)Nc3ccc(C)cc3)n2)cc1 returned NPR1 antag inconclusive, HEK cytotox inconclusive, 3T3 cytotox inconclusive and Luciferase inh 18µM*.
O=C(N1CCC[C@H]1c1nc(-c2ccccc2Cl)no1)C1(c2ccccc2)CC1 was read as NPR1 antag -19%, HEK cytotox inconclusive, 3T3 cytotox inconclusive and Luciferase inh 22µM*.
Screening O=C([C@H]1CCCN1C(=O)C1CC1)N1CCC(N2CCOC2=O)CC1 returned HEK cytotox inactive and 3T3 cytotox -2%.
Screening Cc1nnc2ccc(N3CCC(NC(=O)c4ccncc4)C3)nn12 (centres undefined) returned HEK cytotox inactive and 3T3 cytotox -18%[138 µM].
`CC(=O)Nc1ccc(S(=O)(=O)N[C@H]2CO[C@H]3[C@@H]2OC[C@@H]3Nc2nccc(C(C)(C)C)n2)cc1` gave NPR1 antag 16µM*, HEK cytotox inconclusive, 3T3 cytotox inconclusive and Luciferase inh inconclusive.
COc1ccccc1-c1cccc(CN2CCCC(C(=O)NCc3cccc(C(F)(F)F)c3)C2)c1 (centres undefined) was read as HEK cytotox 14µM* and 3T3 cytotox 16µM*.
O=C(NCc1ccccc1)c1noc(-c2ccc3c(c2)OCO3)n1 was read as NPR1 antag -1%, HEK cytotox inconclusive, 3T3 cytotox inconclusive and Luciferase inh 40µM*.
COc1ccccc1CNC(=O)C1CCN(C(=O)c2nnn3c2COC(c2ccc(C)cc2)C3)CC1 (centres undefined) was read as NPR1 antag -2%, HEK cytotox -18%, 3T3 cytotox -18% and Luciferase inh 18µM*.
For Cc1ccc(C2Cn3nnc(C(=O)N4CCC(C(=O)NCC5CC5)CC4)c3CO2)cc1 (centres undefined) the results were NPR1 antag -4%, HEK cytotox -7%, 3T3 cytotox 3% and Luciferase inh 25µM*.
Screening CC(=O)NCC(=O)NCC1CCN(c2cc(-c3ccc(Cl)cc3)[nH]n2)CC1 returned NPR1 antag 4%, HEK cytotox -1%, 3T3 cytotox -27% and Luciferase inh inconclusive.
O=c1c2nc(-c3ccc(Cl)cc3)ccc2ncn1Cc1ccccn1 was read as NPR1 antag 0%[70.6 µM], HEK cytotox inconclusive, 3T3 cytotox inconclusive and Luciferase inh inactive.
`Cc1noc2c(-c3cccnc3NCCCn3ccnc3)cc(-c3ccccc3)nc12` gave NPR1 antag 1%[70.6 µM], HEK cytotox 71µM*, 3T3 cytotox inconclusive and Luciferase inh inactive.
Screening CC(=O)O[C@H]1[C@@H](CN(C)S(=O)(=O)c2cccs2)[C@H]2O[C@@H]1c1ccccc12 returned HEK cytotox inconclusive and 3T3 cytotox -16%[46.1 µM].
COc1ccccc1Cc1nccc(C2(c3ccccc3Cl)CCNCC2)n1 was read as NPR1 antag -15%, HEK cytotox inconclusive, 3T3 cytotox 22µM* and Luciferase inh inactive.
Screening O=C(N[C@H]1CCN2C(=O)c3cc(-c4ccc(Cl)cc4)ccc3NC(=O)[C@H]12)c1cnccn1 returned NPR1 antag 0%, HEK cytotox 79µM*, 3T3 cytotox inconclusive and Luciferase inh inactive.
For CCOC(=O)[C@H]1C[C@]2(CCCCN(CCOC(C)=O)C2=O)N(C(=O)OCC)[C@H]1c1ccco1 the results were HEK cytotox inconclusive and 3T3 cytotox -22%.
For O=[S+]([O-])(NC1CCCN(c2ccc3nnc(-c4ccccc4)n3n2)C1)c1ccccc1 (centres undefined) the results were HEK cytotox 22µM* and 3T3 cytotox inconclusive.
